# Hit rate of the full screen: of about 360,000 compounds, about 2,800 (0.78%) were called active. Cut-off read from the data, not from the text of the source: active = inhibition above about 26%; inactive = the rest. The list comes from a sample in which actives are over-represented; it also holds similar structures and randomly drawn compounds.
# Test system: Nicotinate-nucleotide adenylyltransferase NadD (Staphylococcus aureus N315)
# Assay: S. aureus NadD enzyme activity blockers – biochemical, colorimetric, uHTS, primary screen (AID 602399)
# Conditions: purified NadD enzyme, colorimetric absorbance read-out; at 20 µM; active compounds read high
row,SMILES,inhibition
1,Cc1cc(Cl)ccc1NNC(=O)c1snnc1C,1.86% (inactive)
2,NS(=O)(=O)c1ccc(NS(=O)(=O)/C=C/c2ccccc2)cc1,-1.06% (inactive)
3,CCCNC(=O)C1CC(=O)N(c2ccc(OCc3ccccc3)cc2)C1 (centres undefined),0.155% (inactive)
4,C[C@H](CO)N1C[C@H](C)[C@H](CN(C)C(=O)Nc2ccc(C(F)(F)F)cc2)Oc2c(NC(=O)c3ccncc3)cccc2C1=O,34% (active)
5,O=C(N/N=C/C=C/c1ccco1)c1cccs1,5.08% (inactive)
6,CCn1c(=O)cc(SCC(=O)NCc2ccc3c(c2)OCO3)c2ccccc21,1.73% (inactive)
7,Oc1oc(-c2ccccc2Br)nc1/C=N/c1ccccn1,-8.02% (inactive)
8,COc1cc(/C=C(\C#N)C(=O)Nc2ccc3ccccc3c2)c([N+](=O)[O-])cc1OC,5.18% (inactive)
9,O=C(Nc1ccc(Br)cn1)C1CCN(S(=O)(=O)c2cccs2)CC1,-7.26% (inactive)
10,CCN(CC)c1ccc(C(=O)NNC(=O)CCc2nc3ccccc3c(=O)[nH]2)cc1,-1.03% (inactive)
11,O=C(CSc1nc(C2CC2)nc2ccccc12)Nc1cccc(O)c1,4.64% (inactive)
12,COc1ccc2oc(=O)cc(CN3CCOCC3)c2c1,0.645% (inactive)
13,Cc1ccc(/C=C/C(=O)O)cc1S(=O)(=O)N1CCC(Cc2ccccc2)CC1,-2.42% (inactive)
14,O=C(CSc1nc(Nc2ccccc2)nc(N2CCOCC2)n1)Nc1cc(Cl)ccc1O,37.7% (active)
15,C=C1c2cccc(OC)c2O[C@H](C(=O)OCC)[C@@H]1CCCCCC,52.4% (active)
16,O=C1/C(=C\c2ccc([N+](=O)[O-])cc2)CS(=O)(=O)C/C1=C/c1ccc([N+](=O)[O-])cc1,35.3% (active)
17,COc1ccc2c3c1O[C@H]1C[C@@H](O)C=C[C@@]31CCN(C)C2,-4.23% (inactive)
18,COC(=O)c1ccccc1NC(=O)C1CCN(C(=O)N2CCOc3ccccc32)CC1,-4.87% (inactive)
19,CCC(C(=O)OC)n1cnc2c(oc3ccccc32)c1=O (centres undefined),-0.579% (inactive)
20,Cc1cc2nc(-c3ccc(F)cc3)c(Cc3ccsc3)n2c(C)c1Br,16.1% (inactive)
21,Cc1nc(N2CCC(C)CC2)c2c(C)c(C(=O)Nc3cc(F)ccc3C)sc2n1,7.17% (inactive)
22,Cc1cc(C)c(-c2csc(NC(=O)CCCc3nc4ccccc4c(=O)[nH]3)n2)c(C)c1,21.6% (inactive)
23,Cc1ccc(C(=O)N(CN2CCCC2=O)c2ccc(F)cc2)cc1,-3.99% (inactive)
24,C=CC1=C(C(=O)O)N2C(=O)[C@@H](NC(=O)/C(=N\OCC(=O)O)c3csc(N)n3)[C@H]2SC1,15.8% (inactive)
25,Clc1ccc(-c2cc(C3CCNCC3)[nH]n2)c(Cl)c1,-5.2% (inactive)
26,O=C(Nc1ccc(OCCO)cc1)c1csc([C@H]2C[C@H](O)[C@@H](CO)O2)n1,-8.65% (inactive)
27,O=C1CCC(C(=O)N2CCN(c3ccccc3Cl)CC2)CN1CC1CCCCC1 (centres undefined),5.68% (inactive)

row,SMILES,inhibition
1,COC(=O)CSc1nc2c(c(C3CC=CCC3)c1C#N)CCC2 (centres undefined),-1.38% (inactive)
2,CN(C)c1ccc(-n2cccc2/C=N/n2cnnc2)cc1,-0.713% (inactive)
3,COc1ccc([N+](=O)[O-])cc1NC(=O)c1ccc(N(Cc2ccccc2C)S(C)(=O)=O)cc1,11% (inactive)
4,Cc1cc(OCCCC(=O)Nc2cc(S(=O)(=O)N3CCOCC3)ccc2N2CCOCC2)ccc1Cl,-12.2% (inactive)
5,COC(=O)CCCC1=CC2=CC(=O)C(C)(OC(=O)c3cccs3)C(=O)C2=CN1c1cccc(C#N)c1 (centres undefined),10.8% (inactive)
6,CC(CCN1CCN=C1N(C)C)c1ccccc1 (centres undefined),-0.906% (inactive)
7,O=C(N/N=C/c1ccc(Cl)cc1)c1nc2ccc([N+](=O)[O-])cc2c(=O)[nH]1,42.6% (active)
8,O=C(COC(=O)/C=C/c1cccc(Cl)c1)NCCc1ccccc1,-11.9% (inactive)
9,CC(C)c1nc(CNC(=O)CC2C(=O)NCCN2Cc2ccoc2)cs1 (centres undefined),0.09% (inactive)
10,C=C(C)CNC(=S)N/N=C/c1ccccc1OCC(=O)O,11.3% (inactive)
11,Cc1cc(C)c(OCC(=O)N(Cc2cccs2)C2CCS(=O)(=O)C2)c(C)c1 (centres undefined),-1.96% (inactive)
12,C/C(N)=C(/C#N)C(=O)COC(=O)C1CCN(C(=O)c2ccc(Cl)cc2)CC1,-7.06% (inactive)
13,CC(C)C[C@@H](CO)N1CCN(Cc2ccc(O)cc2)CCC1=O,4.79% (inactive)
14,O=C(Cc1ccc(-n2c(=O)[nH]c3ccccc3c2=O)cc1)N1CCN(c2cccc(Cl)c2)CC1,6.86% (inactive)
15,CN(C)c1ccnc(Oc2ccc(F)cc2)c1C#N,0.732% (inactive)
16,CCOc1ccc(CCN2C(=S)N([C@@H](CC(C)C)CN3CCC[C@@H]3CN3C(=S)NC[C@@H]3Cc3ccc(O)cc3)C[C@@H]2Cc2ccc(O)cc2)cc1,35% (active)
17,CCOC(=O)c1c(NC(=O)NC(C)(C)C)sc2c1CCN(C)C2,0.728% (inactive)
18,O=C1NC[C@H](Cc2ccc(O)cc2)N(C[C@@H]2CCCN2C[C@H](Cc2ccccc2)N2C[C@H](Cc3ccccc3)N(CC3CCCCC3)C(=O)C2=O)C1=O,38.8% (active)
19,C#CCOCCOCCOCCNc1nc(N2CCN(C(=O)CCCCCCCCCCNC(=O)Cn3cc(CCCCCN)nn3)CC2)nc(N2CCN(C(=O)CCCCCCCCCCNC(=O)[C@H](CO)n3cc(CCCSC)nn3)CC2)n1,46.8% (active)
20,COC(=O)c1ccc(C2NC(=O)NC(C)=C2C(=O)N(C)C)cc1 (centres undefined),-2.37% (inactive)
21,COC(=O)COc1ccc2c(c1C)O/C(=C\c1ccco1)C2=O,-6.79% (inactive)
22,Cc1cc(C)c2c(c1)cc(C)c1nnc(SCC(=O)Nc3cc(C)on3)n12,0.406% (inactive)
23,CC(=O)Nc1ccc(S(=O)(=O)NC2(C(F)(F)F)C(=O)NC(C)=C2C#N)cc1 (centres undefined),-2.54% (inactive)
24,CCCc1nc(SCC(=O)Nc2ccccc2OC)c2c(=O)n(C)c(=O)n(C)c2n1,-1.01% (inactive)
25,Cc1ccc(S(=O)(=O)N2CCN(C(=O)COC(=O)/C=C/c3cccc(Cl)c3)CC2)c(C)c1,-1.3% (inactive)
26,COc1cc(Cl)c(C)cc1NC(=O)[C@@H]1CCCN1C(=O)c1cccs1,-0.625% (inactive)
27,COC(=O)c1ccc(C(=O)OC)c(NC(=S)N2CCN(c3ccc(F)cc3)CC2)c1,-1.25% (inactive)
